SMILES strings stand for the structures. Values joined by “and” are separate entries in the source; they are usually repeats but may differ in a detail not shown here. Equal values may be shown once. In all, about 16,000 compounds went through this assay and about 5,800 (36%) were called active. Another 23% or so got no clear call; they are omitted. Calls follow the shape of the dose curve; as a rule, active = well fitted curve in the direction sought with a large enough effect; inconclusive = small, poorly fitted or top-dose-only effect, or effect the other way; inactive = no such curve, though single readings can be large or run the other way. This is one part of the list.
% is scaled to controls: 0 for no effect and ±100 for the full control effect.

Cytochrome P450 2C19 (Homo sapiens), sequence (P33261 whole entry, looked up): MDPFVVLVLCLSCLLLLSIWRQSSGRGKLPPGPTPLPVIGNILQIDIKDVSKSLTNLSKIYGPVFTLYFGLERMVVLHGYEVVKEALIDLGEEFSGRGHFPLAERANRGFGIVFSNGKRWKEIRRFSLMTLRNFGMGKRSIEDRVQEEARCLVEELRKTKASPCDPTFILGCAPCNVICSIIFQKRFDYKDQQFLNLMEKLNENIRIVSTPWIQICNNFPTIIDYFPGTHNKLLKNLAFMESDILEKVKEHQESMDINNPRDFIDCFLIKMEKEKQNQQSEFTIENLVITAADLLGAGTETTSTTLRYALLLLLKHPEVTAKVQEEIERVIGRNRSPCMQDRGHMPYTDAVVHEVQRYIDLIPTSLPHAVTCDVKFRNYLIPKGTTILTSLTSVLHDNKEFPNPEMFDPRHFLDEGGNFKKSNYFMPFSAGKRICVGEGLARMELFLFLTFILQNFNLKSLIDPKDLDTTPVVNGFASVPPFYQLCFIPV

This experiment has as its target Cytochrome P450 2C19 (Homo sapiens) (UniProt P33261). As to the kind of experiment: Cytochrome panel assay with activity outcomes. As to conditions: recombinant CYP, pro-luciferin dealkylation, luminescence, p450-cyp2c19; series mostly up to 57.1 µM.
On to `O=C(O)CC[C@@H](C(=O)O)N1C(=O)c2ccccc2C1=O`, for which the AC50 entry was “inactive”. Still for that read-out and setting: with `FC(F)(F)c1cc(Sc2ccccc2)nc(-c2ccccn2)n1` the entry was “inactive”; with `O=C(CSc1ccc(Cl)cc1)Nc1cccc(NC(=O)c2ccco2)c1`, 2.51 µM (active). On the same count and under the same terms, under `CCCC[P+](CCCC)(CCCC)Cc1ccc(NC(=O)[C@@H](Cc2ccc3ccccc3c2)NC(=NC2CCCCC2)NC2CCCCC2)cc1` stands “inactive”. The same measure, in the same setting: with `Clc1ccc(-c2ccnc(Oc3cc(Cl)ccc3Cl)n2)cc1` the figure was 0.316 µM (active); with `NCCCCCc1nnc(SCc2ccccc2Cl)o1`, 4.47 µM (active). As to `C[C@@H]1O[C@H](O[C@@H]2[C@@H](Oc3cc(O)c4c(c3)O[C@H](c3ccc(O)cc3)CC4=O)O[C@@H](CO)[C@@H](O)[C@H]2O)[C@@H](O)[C@H](O)[C@@H]1O`, the AC50 entry is “inactive”. Consider `COC(=O)[C@H]1C[C@@H]1[C@H](NC(=O)c1cc(C)on1)c1ccccc1`, for which the AC50 was 20 µM (active). Same read-out and setting: under `COc1cccc(Nc2ncc3nc(C)c(=O)n(CCC#N)c3n2)c1` stands “inactive”; under `Cc1cc(C)cc(NC(=O)CCc2nc3ccccc3[nH]2)c1`, 1.58 µM (active). In the case of `N[C@@H](Cc1c[nH]c2ccccc12)C(=O)O`, the AC50 result is “inactive”. For the molecule `COc1cccc(Nc2ncc3nc(-c4cn(C)c5ccccc45)c(=O)n(CCC#N)c3n2)c1`, the AC50 result was “inactive”.

For `Cn1c(-c2ccccc2)cnc1N`, the AC50 result was “inactive”.

As to `COC(=O)[C@@]1(Cc2ccc(F)cc2)[C@H]2c3cc(C(=O)N4CCCC4)n(Cc4ccc(S(C)(=O)=O)cc4)c3C[C@H]2CN1C(=O)c1ccccc1`, the AC50 entry is “inactive”. Same read-out and setting: with `CN1CCN(/C=N/C2=C(C#N)C(c3ccccc3)C3=C(CC(C)(C)CC3=O)O2)CC1` (centres undefined) the figure was 20 µM (active); with `O=C(Nc1cccnc1)c1ccc(COc2cc(Cl)ccc2Cl)o1`, 2.51 µM (active); with `Cc1cccc(CNc2ncncc2-c2cccc(C#N)c2)c1`, 3.98 µM (active). With `CC(c1ccc(Cl)cc1)n1c(-c2ccc3ccccc3n2)n[nH]c1=S` (centres undefined), the AC50 is 0.447 µM (active). Same read-out and setting: under `CCN1CCCC1CNC(=O)C(=O)Nc1ccccc1OC` (centres undefined) stands “inactive”. As to `N[C@@H](CSCc1ccc(I)cc1)C(=O)O`, the activity, negative = inhibition is 12.9% [at 11.4 µM] (inactive). On to `Oc1ccc(Cn2c(-c3ccc(O)cc3)nc3ccccc32)cc1`, for which the activity, negative = inhibition is 87.1% [at 11.4 µM] (inactive). As for `C#CCN(C)CCCOc1ccc(Cl)cc1Cl`, the concentration at half-maximal activity (AC50) is 5.01 µM (active) and 2.51 µM (active). Still for that read-out and setting: with `COC(=O)N1CCC2(CC1)CN(C(=O)Nc1ccccc1)C2` the entry was “inactive”; with `CCC(=O)N(C)/C=C1\Sc2ccccc2C1=O`, 20 µM (active); with `Cc1nn(-c2ccc(F)cc2)c(Cl)c1/C=C(\CCC(=O)O)c1nc2ccccc2s1`, 15.8 µM (active). With `CCn1c2ccccc2c2cc(NC(=O)C(C)Oc3ccc(OC)cc3)ccc21` (centres undefined), the concentration at half-maximal activity (AC50) was 0.398 µM (active). Still for that read-out and setting: with `COc1ccccc1N1CCN(CCCCNC(=O)c2ccc(-c3ccc(C(C)=O)cc3)cc2)CC1` the figure was 15.8 µM (active). Same read-out and setting: under `CCOc1ccc(C(=O)NC(=S)N(Cc2ccccc2)Cc2ccccc2)cc1` stands 8.91 µM (active); under `CCOc1ccc(Cc2nc(C)c(CC(=O)N3CCOCC3)c(=O)[nH]2)cc1`, “inactive”; under `Cc1ccc(SCC(=O)Nc2cccc(NC(=O)c3ccco3)c2)cc1`, 7.08 µM (active). On the same count and under the same terms, under `N#Cc1ccc(CN2CCC3(CC2)CCN(C(=O)c2ccncc2)CC3)cc1` stands “inactive”; under `COc1cccc(Cn2c(=O)c(-c3cc(F)cc(F)c3)nc3cnc(N(C)C)nc32)c1`, “inactive”; under `CC1CCN(CC(=O)N2c3ccccc3Sc3cc4ccccc4cc32)CC1`, 3.16 µM (active). Regarding `NC[C@@H]1O[C@H](C23CC4CC(CC(C4)C2)C3)Cc2c1ccc(O)c2O`, the AC50 result was “inactive”. On the same count and under the same terms, with `O=C(Oc1ccc(C(=S)N2CCOCC2)cc1Br)c1cc(Cl)ccc1Cl` the entry was “inactive”; with `Cc1cnc(CNc2ccnc(-c3ccoc3)n2)cn1`, “inactive”. On the same count and under the same terms, under `Cc1ccc(CNC(=O)C2CCC(=O)N2C2CCCCC2)cc1` (centres undefined) stands 3.16 µM (active). For the molecule `CCc1cc2c(nc1CC)CCN(CC/C(C)=N/O[C@@H](C)c1cn([C@@H]3COC[C@@H]3O)nn1)C2`, the activity, negative = inhibition was 14.6% [at 11.4 µM] (inactive).

On to `CC(=O)O[C@]1(C(C)=O)CC[C@@H]2[C@@H]3C=C(C)C4=CC(=O)CC[C@@]4(C)[C@H]3CC[C@]21C`, for which the AC50 entry is “inactive”. Regarding `CCn1c(SCC(=O)NC2CCCCC2)nnc1-c1cc2cccc(OC)c2o1`, the AC50 is 10 µM (active). On the same count and under the same terms, under `O=C(Nc1ccc2ccccc2c1)[C@@H]1C[C@H]1[C@@H](NP(=O)(c1ccccc1)c1ccccc1)c1ccccc1` stands “inactive”. Take `CCOC(=O)Nc1ccc2c(c1)N(C(=O)CCN1CCOCC1)c1ccccc1S2`: the AC50 result is “inactive”.

As for `CC(=O)c1c(C(C)=O)c(C)n(NC(=O)c2ccccc2Cl)c1C`, the AC50 entry is “inactive”. The same measure, in the same setting: under `C[C@@](N)(C(=O)O)c1ccc(P(=O)(O)O)cc1` stands “inactive”. On the same count and under the same terms, with `CCn1c(SCc2ccc(C(=O)Nc3nccs3)cc2)nnc1-c1ccc(NC(C)=O)cc1` the figure was 5.01 µM (active); with `O=C(NCc1n[nH]c(=S)n1-c1cccc(Cl)c1)c1ccc(S(=O)(=O)N2CCCC2)cc1`, “inactive”; with `CCCCCOc1ccc(OC(=O)c2ccncc2)cc1`, 3.16 µM (active). The same measure, in the same setting: under `O=C(CSCc1c(F)cccc1Cl)NCC1CCCO1` (centres undefined) stands 11.2 µM (active); under `COc1ccc(NC(=O)c2cccs2)c([N+](=O)[O-])c1`, “inactive”.

Consider `Cn1c(SCC(=O)N/N=C/C=C\c2ccco2)nc2ccccc21`, for which the AC50 is 14.1 µM (active). With `O=C1CS/C(=C\[N+](=O)[O-])N1c1ccc(OC(F)(F)F)cc1`, the AC50 was 3.98 µM (active).

Take `CCCCC(=O)NC(=S)Nc1cccc(NC(=O)CC)c1`: the AC50 is 10 µM (active). As to `O=C(c1cnccn1)N1CCC2(CC1)CN(c1cccc(-c3ccccc3)c1)C2`, the AC50 result was “inactive”. Turning to `CC(C)c1ccc(OCc2ccc(C(=O)N3CCN(c4ccccn4)CC3)cc2)cc1`, the AC50 is 11.2 µM (active).

As to `CCOc1ccc(N2C(=O)C3C4C=CC(CC4)C3C2=O)c([N+](=O)[O-])c1` (centres undefined), the AC50 was 3.98 µM (active). Take `CN1CCC[C@@H](CC2c3ccccc3Sc3ccccc32)C1`: the activity, negative = inhibition was -31.2% [at 25.6 µM] (inactive). On to `O=C(Nc1ccccc1)[C@@]12C[C@@H]1/C(=N/O)c1ccccc1O2`, for which the AC50 is 10 µM (active). On the same count and under the same terms, with `CC(C)NC(=O)N1CC[C@@]2(CCCN(C(=O)c3cccn3C)C2)C1` the entry was “inactive”. With `O=C(/C=C/c1ccco1)NC(=S)Nc1ccc(N2CCOCC2)c(Cl)c1`, the AC50 is 11.2 µM (active). Turning to `Cn1cc(C(=O)OCC2CCN(CCNS(C)(=O)=O)CC2)c2ccccc21`, the AC50 entry is “inactive”. Still for that read-out and setting: under `Cn1c(=O)c(-c2ccc(Cl)cc2)nc2cnc(Oc3ccccc3)nc21` stands “inactive”; under `COc1cccc(-c2nccc(NCc3cccc(C)c3)n2)c1`, 6.31 µM (active). Consider `CSc1ccccc1N1CCN(C(=O)Nc2ccc3c(c2)NC(=O)CO3)CC1`, for which the AC50 is 7.94 µM (active). Same read-out and setting: with `CNc1ncncc1-c1ccccc1OC` the entry was “inactive”.

As for `Cc1noc(C)c1C(=O)N1CCC2(CCCN(Cc3ccccc3)C2)CC1`, the AC50 result is “inactive”. Same read-out and setting: under `NC(=O)N/N=C\c1ccc([N+](=O)[O-])o1` stands “inactive”. As to `CC(=O)[C@H]1CC[C@H]2[C@@H]3C=CC4=CC(=O)CC[C@@]4(C)[C@H]3CC[C@]12C`, the AC50 is 1 µM (active).

In the case of `C=CCNC(=O)c1ccc(Cn2c(=S)[nH]c3cc4c(cc3c2=O)OCO4)cc1`, the AC50 entry is “inactive”. `O=C(O)c1cc(=O)c2c(OCC(O)COc3cccc4oc(C(=O)O)cc(=O)c34)cccc2o1`: the activity, negative = inhibition is -4.86% [at 25.6 µM] (inactive). Take `COc1ccc(OC)c(C2C3=C(COC3=O)Nc3cc4c(cc32)OCO4)c1` (centres undefined): the AC50 was 1.12 µM (active).

Take `CCNc1ncc2nc(C)c(=O)n(CCC#N)c2n1`: the AC50 result was “inactive”.

In the case of `COC(=O)C/C=C\[C@@H](C)[C@@H](/C=N\O[C@@H](C)CN1CCCCc2nc(C)c(C)cc21)NS(=O)(=O)c1ccc(C)cc1`, the activity, negative = inhibition is -9.76% [at 11.4 µM] (inactive). As for `CSc1nc(Oc2ccc(F)cc2)c2ccccc2n1`, the AC50 was 7.08 µM (active). The same measure, in the same setting: under `O=C(Nc1ccccc1)N1CC[C@@]2(CCCN(C(=O)c3cnccn3)C2)C1` stands “inactive”. Same read-out and setting: with `C[C@@H]1CN(CCCn2c3ccccc3c3ccccc32)C[C@H](C)N1` the figure was 3.16 µM (active); with `COc1ccc(CCn2c3c(c(=O)[nH]c2=O)C(NC(=O)c2cccs2)(C(F)(F)F)C(=O)N3)cc1OC` (centres undefined), “inactive”. On the same count and under the same terms, under `CC(C)Cn1c(N)c(C(=O)CSc2ccc3c(c2)OCCO3)c(=O)n(C)c1=O` stands 2.51 µM (active); under `COCCN1CN=C(Nc2nc3ccccc3s2)NC1`, 14.1 µM (active). With `COc1cccc(CNCCNC(=O)c2nonc2N)c1`, the AC50 is 15.8 µM (active). Still for that read-out and setting: under `Nc1nc(-c2ccccc2)cc(-c2ccccc2O)n1` stands 10 µM (active); under `CN(C)c1ncc2nc(-c3ccc(Cl)cc3)c(=O)n(Cc3ccc(F)cc3)c2n1`, “inactive”; under `Cc1ccc(C(C(=O)NC2CCCCC2)N(CC2CCCO2)C(=O)CNC(=O)c2cccs2)cc1` (centres undefined), 10 µM (active). On the same count and under the same terms, under `CNc1ncnc2c1ncn2[C@@H]1O[C@@H](CO)[C@H](O)[C@@H]1O` stands “inactive”. The same measure, in the same setting: under `Cn1c(=O)c2c(nc(Cl)n2Cc2ccc(Cl)c(Cl)c2)n(C)c1=O` stands 2 µM (active); under `CN(C)C(=O)CSC1c2ccccc2C(=O)N1c1ccccc1` (centres undefined), “inactive”.

For `COc1ccc(/C=C2\OC(=O)c3c(OC)cccc32)cc1OC`, the AC50 is 8.91 µM (active).

Turning to `C=CCn1cc(Cl)c(=O)n(CC=C)c1=O`, the AC50 result was “inactive”. Take `CCn1c2ccccc2c2nnc(NCCCO)nc21`: the activity, negative = inhibition is 5.92% [at 11.4 µM] (inactive). On to `Cc1ccc(/C=N\NC(=O)c2cc(OCC(F)(F)F)ccc2OCC(F)(F)F)cc1`, for which the AC50 entry was “inactive”. The same measure, in the same setting: with `COc1ccc(C(=O)NC2CCN(C(=S)Nc3cccc(C)c3)CC2)cc1` the figure was 8.91 µM (active). As for `O=C(Nc1cnn(Cc2ccc(Cl)cc2Cl)c1)c1cc(-c2cccs2)on1`, the half-maximal activity concentration (AC50) was 4.47 µM (active).

For `CCC(=O)OCC(=O)[C@@]1(OC(=O)CC)[C@H](C)C[C@@H]2[C@H]3CCC4=CC(=O)C=C[C@]4(C)[C@]3(Cl)[C@@H](O)C[C@@]21C`, the AC50 entry was “inactive”. `CCOC(=O)CCN1C(=O)[C@H]2[C@H]3[C@H](O)[C@H](O)C/C(=N/OC/C=C(\C)CCC=C(C)C)[C@@H]3CC[C@@H]2C1=O`: the activity, negative = inhibition is 6.34% [at 11.4 µM] (inactive). With `C=CC[C@@H]1C=C[C@H](O/N=C(\C)CCN2CCCc3nc(C)c(C)cc32)[C@H](CO)O1`, the activity, negative = inhibition is 29.1% [at 11.4 µM] (inactive).

These data come from PubChem BioAssay AID1851 (National Center for Advancing Translational Sciences (NCATS), 2009).
